# Results taken from PubChem BioAssay.
# Active and inactive are the calls of the source. Unless noted, how the calls were made is not given here.
# Legend:
# [1] = system: Wnt5a (protein binding on small-molecule microarray); experiment: Wnt5a binders on small-molecule microarray, primary screen, biophysical, 635/667 nm fluorescence (AID 1142); details: 635 nm fluorescence, higher = more signal;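 further: fluorescence read at 667 nm with signal to noise per printed feature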
# [2] = cell viability in Huh7 cells, primary screen, cytotoxicity control for HCV replication inhibitor project, CellTiter-Glo luminescence, basal, 48 h (AID 1143); details: Huh7 HCV replicon, higher = more signal, called active from +8 up or from −8 down;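 further: Huh7 hepatoma cells carrying a hepatitis C replication reporter with no stimulus; test concentration not given here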
# [3] = P. aeruginosa biofilm formation inhibitors, primary screen, PAO1 strain, BacTiter-Glo luminescence, LB-PBS (AID 1144); details: 12 h, higher = more signal
# [4] = CREB reporter modulators without forskolin, primary screen, cell-based, PC12, CRE-LacZ reporter, unstimulated (AID 1145); details: no forskolin, luminescence, 4.5 h, higher = more signal, called active from +8 up or from −8 down
# [5] = CREB reporter modulators under forskolin, primary screen, cell-based, PC12, CRE-LacZ reporter, forskolin-stimulated (AID 1146); details: luminescence, 4.5 h, higher = more signal, called active from +8 up or from −8 down;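 further: PC12 cells with 6xCRE LacZ reporter stimulated by forskolin 10 µM; beta-galactosidase reporter signal reflecting CREB driven transcription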
# [6] = target: Streptavidin (Streptomyces avidinii) (UniProt P22629); experiment: streptavidin binders on small-molecule microarray, primary screen, artefact control for SMM compound annotation, biophysical, 635/667 nm fluorescence (AID 1147); details: streptavidin binding, higher = more signal;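 further: signal reflects streptavidin binding to arrayed compounds as a control protein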
# Sequence of Streptavidin (Streptomyces avidinii) (P22629 whole entry, looked up): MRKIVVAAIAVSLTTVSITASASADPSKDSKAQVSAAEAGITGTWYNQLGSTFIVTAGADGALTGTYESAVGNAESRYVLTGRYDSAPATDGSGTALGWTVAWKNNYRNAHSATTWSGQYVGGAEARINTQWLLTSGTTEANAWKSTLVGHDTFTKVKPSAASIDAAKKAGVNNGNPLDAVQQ
# [7] = small-molecule binders of probe aInhba, primary screen, biochemical, small-molecule microarray, 635/667 nm fluorescence (AID 1148); details: higher = more signal;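 further: score merges 667nm spot fluorescence with signal-to-noise for antibody binding to printed compounds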
# Torsin-1A (Homo sapiens) [8] = target: Torsin-1A (Homo sapiens) (UniProt O14656); experiment: torsin A binders from cell lysate, primary screen, small-molecule microarray, wild-type, 635/667 nm (AID 1149); details: COS7 hTOR1A-WT lysate, 635 nm fluorescence, higher = more signal
# Sequence of Torsin-1A (Homo sapiens) (O14656 whole entry, looked up): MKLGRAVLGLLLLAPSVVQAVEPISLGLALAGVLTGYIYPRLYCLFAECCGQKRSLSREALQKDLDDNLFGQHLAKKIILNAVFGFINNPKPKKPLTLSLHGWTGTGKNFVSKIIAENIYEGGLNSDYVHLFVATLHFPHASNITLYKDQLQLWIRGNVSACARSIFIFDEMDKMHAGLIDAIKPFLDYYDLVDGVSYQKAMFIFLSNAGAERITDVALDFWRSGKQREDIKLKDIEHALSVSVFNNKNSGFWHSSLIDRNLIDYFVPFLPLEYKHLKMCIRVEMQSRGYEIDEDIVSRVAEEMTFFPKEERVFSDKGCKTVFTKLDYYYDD
# Torsin-1A (Homo sapiens) [9] = target: Torsin-1A (Homo sapiens) (UniProt O14656); experiment: small-molecule binders of mutant TOR1A in lysate, primary screen, cell lysate, small-molecule microarray, COS7 lysate, 635/667 nm fluorescence (AID 1150); details: COS7 hTOR1A mutant lysate, 635 nm fluorescence, higher = more signal;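 further: score pools 667 nm emission and signal to noise measuring lysate protein binding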
# [10] = system: Sonic hedgehog protein (Shh); experiment: small-molecule binders of Shh protein, primary screen, biochemical, small-molecule microarray, 635/667 nm fluorescence (AID 1151); details: small-molecule microarray binding, 635 nm fluorescence; higher = more signal;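 further: Shh protein binding to compounds spotted on small-molecule microarray slides; score combines spot fluorescence intensity with signal-to-noise across triplicate slides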
# [11] = E. coli DRC41 culture turbidity changes, primary screen, E. coli filamentation inducer project, strain DRC41, OD650, 48 h (AID 1152);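 further: E. coli MC1000 strain DRC41 lacking acrAB efflux pump and sulA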; details: E. coli DRC41 (acrAB sulA), higher = more signal, called active from +8 up or from −8 down
# [12] = small-molecule binders of probe aLefty1, primary screen, biochemical, small-molecule microarray, 635/667 nm fluorescence (AID 1153); details: higher = more signal;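 further: score merges spot fluorescence with signal-to-noise ratio from the scanned slide images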
# [13] = PSAC antagonists in infected red cells, primary screen, cell-based, P. falciparum Indochina, OD700, 1 h (AID 1154); details: P. falciparum Indochina infected RBC osmotic lysis, higher = more signal, called active from +8 up or from −8 down
# [14] = PSAC antagonists in infected red cells, primary screen, cell-based, P. falciparum Indochina, OD700, 2 h (AID 1155);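 further: lysis reports solute entry through the parasite surface anion channel PSAC; channel blockers reduce lysis of infected cells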; details: P. falciparum Indochina infected erythrocytes, osmotic lysis OD700; higher = more signal, called active from +8 up or from −8 down
# [15] = osmotic lysis modulators in infected erythrocytes, primary screen, PSAC antagonist project, cell-based, P. falciparum Indochina, OD700, 3 h (AID 1156); details: higher = more signal, called active from +8 up or from −8 down
# [16] = PSAC antagonists in infected red cells, primary screen, cell-based, P. falciparum Indochina, OD700, 18 h (AID 1157); details: P. falciparum Indochina infected erythrocytes, osmotic lysis OD700, 18 h; higher = more signal, called active from +8 up or from −8 down
# [17] = modulators of S6 phosphorylation in cells, primary screen, cell-based, A549, cytoblot, luminescence, serum-stimulated (AID 1158); details: A549 phospho-S6 cytoblot, 5 h, higher = more signal;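 further: serum-stimulated A549 lung adenocarcinoma cells; signal is phosphorylated S6 detected by cytoblot immunostaining with HRP secondary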
# [18] = target: NADPH oxidase 2 (Homo sapiens) (UniProt P04839); experiment: NOX2-dependent H2O2 signal modulators, primary screen, NOX inhibitor project, cell-based, HEK293-NOX2, PMA-stimulated, Amplex Red fluorescence (AID 1159); details: 45 min, higher = more signal, called active from +8 up or from −8 down; further: test concentration not given here
# Sequence of NADPH oxidase 2 (Homo sapiens) (P04839 whole entry, looked up): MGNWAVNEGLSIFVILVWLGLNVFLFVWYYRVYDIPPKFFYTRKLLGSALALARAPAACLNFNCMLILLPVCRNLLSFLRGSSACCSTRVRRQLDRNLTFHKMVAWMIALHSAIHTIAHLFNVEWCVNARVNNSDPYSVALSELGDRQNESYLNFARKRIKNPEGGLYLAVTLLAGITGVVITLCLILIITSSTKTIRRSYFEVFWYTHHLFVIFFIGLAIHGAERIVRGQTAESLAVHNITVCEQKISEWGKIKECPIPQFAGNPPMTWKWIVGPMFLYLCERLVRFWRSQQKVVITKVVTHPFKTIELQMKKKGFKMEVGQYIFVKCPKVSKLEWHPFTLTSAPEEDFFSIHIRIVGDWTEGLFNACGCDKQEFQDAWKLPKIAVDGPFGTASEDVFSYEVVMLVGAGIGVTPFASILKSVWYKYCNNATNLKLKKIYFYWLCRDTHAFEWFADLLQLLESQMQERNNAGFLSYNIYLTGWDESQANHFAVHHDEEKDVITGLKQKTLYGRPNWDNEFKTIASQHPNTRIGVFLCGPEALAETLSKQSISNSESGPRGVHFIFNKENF
# [19] = target: NADPH oxidase 4 (Homo sapiens) (UniProt Q9NPH5); experiment: NOX4-dependent H2O2 signal modulators, primary screen, NOX inhibitor project, cell-based, HEK293-NOX4, tetracycline-induced, Amplex Red fluorescence (AID 1160); details: 45 min, higher = more signal, called active from +8 up or from −8 down
# Sequence of NADPH oxidase 4 (Homo sapiens) (Q9NPH5 whole entry, looked up): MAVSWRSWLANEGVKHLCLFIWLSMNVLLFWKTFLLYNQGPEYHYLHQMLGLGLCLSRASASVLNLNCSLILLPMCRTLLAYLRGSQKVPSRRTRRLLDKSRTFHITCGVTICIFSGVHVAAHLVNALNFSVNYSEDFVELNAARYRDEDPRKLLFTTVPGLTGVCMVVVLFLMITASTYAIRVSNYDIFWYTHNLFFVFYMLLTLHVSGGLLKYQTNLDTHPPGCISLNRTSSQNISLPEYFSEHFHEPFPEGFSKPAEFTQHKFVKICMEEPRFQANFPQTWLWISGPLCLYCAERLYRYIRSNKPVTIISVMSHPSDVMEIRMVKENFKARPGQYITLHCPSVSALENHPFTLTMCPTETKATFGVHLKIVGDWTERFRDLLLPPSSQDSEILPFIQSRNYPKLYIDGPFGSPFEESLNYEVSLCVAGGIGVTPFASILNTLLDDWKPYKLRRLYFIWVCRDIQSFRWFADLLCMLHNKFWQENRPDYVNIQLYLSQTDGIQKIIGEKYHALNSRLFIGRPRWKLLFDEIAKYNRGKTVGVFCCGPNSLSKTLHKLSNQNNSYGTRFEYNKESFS
# [20] = target: NADPH oxidase 5 (Homo sapiens) (UniProt Q96PH1); experiment: NOX5-dependent H2O2 signal modulators, primary screen, NOX inhibitor project, cell-based, HEK293-NOX5, Amplex Red fluorescence (AID 1161); details: HEK293-NOX5, ionomycin, 45 min, higher = more signal
# Sequence of NADPH oxidase 5 (Homo sapiens) (Q96PH1 whole entry, looked up): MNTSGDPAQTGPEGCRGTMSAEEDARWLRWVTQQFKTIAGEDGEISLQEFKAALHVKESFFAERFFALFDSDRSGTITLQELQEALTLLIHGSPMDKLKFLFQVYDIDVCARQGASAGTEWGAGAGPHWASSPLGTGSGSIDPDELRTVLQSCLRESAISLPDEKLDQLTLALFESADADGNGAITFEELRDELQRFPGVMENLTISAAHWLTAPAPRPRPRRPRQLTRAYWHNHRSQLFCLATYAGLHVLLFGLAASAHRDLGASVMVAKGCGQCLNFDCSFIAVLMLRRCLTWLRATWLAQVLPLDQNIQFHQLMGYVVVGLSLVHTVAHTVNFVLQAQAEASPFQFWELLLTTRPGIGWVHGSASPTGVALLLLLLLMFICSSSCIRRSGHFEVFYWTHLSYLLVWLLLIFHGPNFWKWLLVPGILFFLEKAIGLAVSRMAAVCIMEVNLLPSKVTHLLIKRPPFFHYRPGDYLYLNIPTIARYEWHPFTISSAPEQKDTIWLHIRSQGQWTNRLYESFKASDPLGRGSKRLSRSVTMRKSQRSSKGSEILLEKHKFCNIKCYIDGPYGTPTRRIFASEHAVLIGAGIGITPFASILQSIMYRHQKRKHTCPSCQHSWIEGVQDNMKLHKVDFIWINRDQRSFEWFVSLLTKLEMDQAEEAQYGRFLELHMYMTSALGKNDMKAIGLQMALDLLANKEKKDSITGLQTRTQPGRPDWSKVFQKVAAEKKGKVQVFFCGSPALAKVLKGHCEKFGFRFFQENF
structure (smiles),measurement,setting,value
C#C[C@H](O[Si](C#Cc1ccc(Oc2ccccc2)cc1)(C(C)C)C(C)C)c1ccccc1,composite z-score,[1],0.0942
same,z-score,[2],-0.868 (inactive)
same,z-score,[3],-0.0203 (inactive)
same,z-score,[4],0.498 (inactive)
same,z-score,[5],1.7 (inactive)
same,composite z-score,[6],0.145
same,composite z-score,[7],-0.082
same,composite z-score,Torsin-1A (Homo sapiens) [8],1.38
same,composite z-score,Torsin-1A (Homo sapiens) [9],0.122
same,composite z-score,[10],0.21
same,z-score,[11],-0.425 (inactive)
same,composite z-score,[12],-0.104
same,z-score,[13],0.353 (inactive)
same,z-score,[14],0.787 (inactive)
same,z-score,[15],-2.03 (inactive)
same,z-score,[16],-0.206 (inactive)
same,z-score,[17],-0.305
same,z-score,[18],-1.03 (inactive)
same,z-score,[19],-2.59 (inactive)
same,z-score,[20],-3.04
COC(=O)[C@@]1(Cc2ccc(OC)cc2)[C@H]2c3cc(C(=O)N4CCCC4)n(CCN4CNCC4=O)c3C[C@H]2CN1C(=O)c1ccccc1,composite z-score,[1],2.12
same,z-score,[2],-0.508 (inactive)
same,z-score,[3],-0.12 (inactive)
same,z-score,[4],0.201 (inactive)
same,z-score,[5],-0.0971 (inactive)
same,composite z-score,[6],-0.002
same,composite z-score,[7],1.59
same,composite z-score,Torsin-1A (Homo sapiens) [8],0.294
same,composite z-score,Torsin-1A (Homo sapiens) [9],0.0178
same,composite z-score,[10],-1.14
same,z-score,[11],-0.82 (inactive)
same,composite z-score,[12],1.86
same,z-score,[13],2.95 (inactive)
same,z-score,[14],0.0621 (inactive)
same,z-score,[15],0.775 (inactive)
same,z-score,[16],0.838 (inactive)
same,z-score,[17],0.287
same,z-score,[18],0.468 (inactive)
same,z-score,[19],-2.36 (inactive)
same,z-score,[20],-4.44
Cc1ccc(S[C@]2(C(=O)O)CC(=O)N(C(C)C)[C@@H]2c2ccc(CO)cc2I)cc1,composite z-score,[1],-0.0822
same,z-score,[2],-2.86 (inactive)
same,z-score,[3],-0.29 (inactive)
same,z-score,[4],0.324 (inactive)
same,z-score,[5],0.289 (inactive)
same,composite z-score,[6],0.513
same,composite z-score,[7],0.516
same,composite z-score,Torsin-1A (Homo sapiens) [8],0.523
same,composite z-score,Torsin-1A (Homo sapiens) [9],0.202
same,composite z-score,[10],-0.189
same,z-score,[11],3.35 (inactive)
same,composite z-score,[12],0.775
same,z-score,[13],14.3 (active)
same,z-score,[14],1.02 (inactive)
same,z-score,[15],0.532 (inactive)
same,z-score,[16],-0.263 (inactive)
same,z-score,[17],2.24
same,z-score,[18],0.899 (inactive)
same,z-score,[19],-2.47 (inactive)
same,z-score,[20],0.852
CCOC(=O)C[C@H]1[C@H](OC(=O)c2ccc(-c3ccccc3)cc2)[C@@H](NC(=O)Cc2ccc(OC)cc2)c2cc(OCCCO)ccc2N1C(=O)c1ccccc1,composite z-score,[1],0.118
same,z-score,[2],-1.02 (inactive)
same,z-score,[3],0.338 (inactive)
same,z-score,[4],-0.505 (inactive)
same,z-score,[5],-0.15 (inactive)
same,composite z-score,[6],-0.0322
same,composite z-score,[7],-0.0645
same,composite z-score,Torsin-1A (Homo sapiens) [8],-0.36
same,composite z-score,Torsin-1A (Homo sapiens) [9],0.023
same,composite z-score,[10],0.265
same,z-score,[11],-0.539 (inactive)
same,composite z-score,[12],0.206
same,z-score,[13],1.84 (inactive)
same,z-score,[14],-0.259 (inactive)
same,z-score,[15],0.438 (inactive)
same,z-score,[16],0.285 (inactive)
same,z-score,[17],1.3
same,z-score,[18],-1.43 (inactive)
same,z-score,[19],-1.72 (inactive)
same,z-score,[20],-0.795
O=C1c2ccccc2[C@](Cc2ccccc2I)(C(=O)NCC(F)(F)F)[C@H](c2ccc(CO)cc2)N1Cc1ccccc1Cl,composite z-score,[1],0.0919
same,z-score,[2],-0.703 (inactive)
same,z-score,[3],-1.28 (inactive)
same,z-score,[4],0.506 (inactive)
same,z-score,[5],0.779 (inactive)
same,composite z-score,[6],0.742
same,composite z-score,[7],0.216
same,composite z-score,Torsin-1A (Homo sapiens) [8],-0.14
same,composite z-score,Torsin-1A (Homo sapiens) [9],0.34
same,composite z-score,[10],1.37
same,z-score,[11],0.193 (inactive)
same,composite z-score,[12],-0.105
same,z-score,[13],4.4 (inactive)
same,z-score,[14],0.208 (inactive)
same,z-score,[15],1.84 (inactive)
same,z-score,[16],0.499 (inactive)
same,z-score,[17],0.312
same,z-score,[18],2.69 (inactive)
same,z-score,[19],0.566 (inactive)
same,z-score,[20],1.05
CCCCCN1CC=CC23O[C@@H]4/C=C\CCC(C)OC(=O)C4[C@H]2C(=O)N(C(C)CO)[C@@H]3C1=O (stereo not given in full),composite z-score,[1],-0.105
same,z-score,[2],0.28 (inactive)
same,z-score,[3],-0.818 (inactive)
same,z-score,[4],-1.17 (inactive)
same,z-score,[5],-0.672 (inactive)
same,composite z-score,[6],-0.659
same,composite z-score,[7],-0.0933
same,composite z-score,Torsin-1A (Homo sapiens) [8],-1.11
same,composite z-score,Torsin-1A (Homo sapiens) [9],-0.742
same,composite z-score,[10],1.09
same,z-score,[11],0.585 (inactive)
same,composite z-score,[12],0.0077
same,z-score,[13],0.901 (inactive)
same,z-score,[14],-0.356 (inactive)
same,z-score,[15],0.847 (inactive)
same,z-score,[16],0.355 (inactive)
same,z-score,[17],-0.0749
same,z-score,[18],0.642 (inactive)
same,z-score,[19],-0.2 (inactive)
same,z-score,[20],1.84
O=C1C2C=CC(C(O)c3cccc4ccccc34)N(Nc3ccccc3F)C2C(=O)N1c1ccccc1 (stereo not given),composite z-score,[1],0.115
same,z-score,[2],-0.586 (inactive)
same,z-score,[3],-0.732 (inactive)
same,z-score,[4],-0.62 (inactive)
same,z-score,[5],0.276 (inactive)
same,composite z-score,[6],1.66
same,composite z-score,[7],0.103
same,composite z-score,Torsin-1A (Homo sapiens) [8],1.44
same,composite z-score,Torsin-1A (Homo sapiens) [9],0.993
same,composite z-score,[10],-0.458
same,z-score,[11],-0.875 (inactive)
same,composite z-score,[12],0.419
same,z-score,[13],3.49 (inactive)
same,z-score,[14],1.34 (inactive)
same,z-score,[15],-0.481 (inactive)
same,z-score,[16],1.05 (inactive)
same,z-score,[17],-0.607
same,z-score,[18],-0.26 (inactive)
same,z-score,[19],-2.65 (inactive)
same,z-score,[20],-1.21
COCCCNC(=O)[C@@]1(C)c2ccccc2C(=O)N(C(C)C)[C@H]1c1ccc(CO)cc1,composite z-score,[1],0.292
same,z-score,[2],0.169 (inactive)
same,z-score,[3],0.0334 (inactive)
same,z-score,[4],0.234 (inactive)
same,z-score,[5],0.174 (inactive)
same,composite z-score,[6],0.889
same,composite z-score,[7],0.143
same,composite z-score,Torsin-1A (Homo sapiens) [8],-0.277
same,composite z-score,Torsin-1A (Homo sapiens) [9],0.776
same,composite z-score,[10],1.38
same,z-score,[11],-0.794 (inactive)
same,composite z-score,[12],0.163
same,z-score,[13],0.877 (inactive)
same,z-score,[14],-0.057 (inactive)
same,z-score,[15],0.386 (inactive)
same,z-score,[16],0.743 (inactive)
same,z-score,[17],-0.504
same,z-score,[18],-0.636 (inactive)
same,z-score,[19],0.43 (inactive)
same,z-score,[20],-0.249
CCOC(=O)[C@H]1C/C=C/C[C@H](C(=O)OCC)C(=O)O[C@H]2[C@@H](OC)O[C@H](CO)[C@@H](OC(=O)c3c(OC)cccc3OC)[C@@H]2OC1=O,composite z-score,[1],0.172
same,z-score,[2],-4.57 (inactive)
same,z-score,[3],0.0437 (inactive)
same,z-score,[4],0.0816 (inactive)
same,z-score,[5],1.33 (inactive)
same,composite z-score,[6],0.475
same,composite z-score,[7],-0.0501
same,composite z-score,Torsin-1A (Homo sapiens) [8],0.292
same,composite z-score,Torsin-1A (Homo sapiens) [9],0.209
same,composite z-score,[10],1.44
same,z-score,[11],-0.664 (inactive)
same,composite z-score,[12],0.446
same,z-score,[13],13.5 (active)
same,z-score,[14],2.34 (inactive)
same,z-score,[15],-0.083 (inactive)
same,z-score,[16],1.2 (inactive)
same,z-score,[17],0.122
same,z-score,[18],-3.32 (inactive)
same,z-score,[19],-0.754 (inactive)
same,z-score,[20],-3.76
